# Reference: PubChem BioAssay AID686978 (National Center for Advancing Translational Sciences (NCATS), 2013)
# Screen size: about 420,000 compounds; about 64,000 (15%) were called active. Another 27% or so got no clear call; they are omitted. The call rests on the fitted dose curve; in most records, active means well fitted inhibition curve with a large enough effect; inconclusive means small, poorly fitted or top-dose-only effect; inactive means flat fitted curve, though single readings scatter. Not all results are given here.
# Experiment: qHTS for Inhibitors of human tyrosyl-DNA phosphodiesterase 1 (TDP1): qHTS in cells in absence of CPT; further: nearly all actives have a fitted effect of over 55% in size
# Details: DT40 Tdp1-/- hTDP1 cells, no CPT, ATP luminescence, 48 h; activity change, negative = growth inhibition: at 46.2 µM (top of the series)
# Method in brief: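 Growth kinetics read by CellTiter-Glo luminescence after ≥48 hr at 37 °C. Cells: DT40 Tdp1-/- stably carrying human TDP1, 400 per well, compound exposure in the absence of CPT (DMSO vehicle).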
# On the % scale 0 is the no-effect control and ±100 the full control effect; potency means the concentration at half of the fitted maximal effect.
Compound,"activity change, negative = growth inhibition",Potency
CCn1c(SCC(=O)N2CCCC2=O)nc2ccccc21,9.74% (inactive),–
Cc1nnc(SCC(=O)Nc2ncc3c(n2)CC(C)(C)CC3=O)s1,-14.6% (inactive),–
COCCn1c(C)cc(C2=NNC(=Nc3ccc(F)cc3)SC2)c1C,–,14.6 µM (active)
CCOc1ccccc1NC(=O)C1CCCN(C(=O)Nc2ccccc2)C1 (stereo not given),-0.555% (inactive),–
CC1(C(=O)Nc2cccc3cccnc23)CCN1C(=O)CCC1CCCC1 (stereo not given),–,16.4 µM (active)
COc1ccc(Cn2ccnc2SCC(=O)NCc2ccco2)cc1,-8.83% (inactive),–
C=CCn1c(C)cc(C(=O)CN2C(=O)c3ccccc3C2=O)c1C,-25.9% (inactive),–
O=C(Nc1ccccc1Cl)NC1(C(=O)N2CCOCC2)CCCCC1,-7.24% (inactive),–
CC(=O)N1CSCC1C(=O)O (stereo not given),2.18% (inactive),–
NC1=NC2(CCCCC2)N(c2ccc(F)cc2F)C(N)=N1,-19.6% (inactive),–
CC(=O)N(Cc1cc(=O)[nH]c2ccccc12)c1ccc(C)cc1C,-4.22% (inactive),–
O=C(/C=C/c1ccc(Cl)cc1Cl)c1cccnc1,–,14.6 µM (active)
Cc1ccc(OCC(=O)N2CCN(C(=O)c3cccnc3)CC2)cc1,-10.2% (inactive),–
CCN(CC)C(=O)CSC1c2ccccc2C(=O)N1c1ccccc1 (stereo not given),-17.6% (inactive),–
Cc1ccc(-c2c[n+](=O)c3c(n2[O-])CCC3)cc1,2.44% (inactive),–
Cc1nc2ccccn2c1C(=O)NN=C1CCN(C)CC1,12% (inactive),–
N#CC1(NC(=O)COC(=O)CCN=C2NS(=O)(=O)c3ccccc32)CCCCC1,-0.411% (inactive),–
COc1ccc(NC(=O)CN(C)C(=O)c2cc(C)oc2C)cc1,-5.51% (inactive),–
O=C(Nc1ccccc1C(F)(F)F)c1nc(S(=O)(=O)Cc2ccccc2F)ncc1Cl,–,0.708 µM (active)
CCOC(=O)c1ccc(NC(=O)Cn2cc(S(=O)(=O)Cc3ccccc3F)c3ccccc32)cc1,-26.3% (inactive),–
O=S(=O)(c1ccc(Cl)cc1)c1nc(-c2ccco2)oc1N1CCCCC1,–,23.1 µM (active)
CCN(CC(=O)Nc1cccc(S(=O)(=O)N2CCCCC2)c1)Cc1ccccc1,–,23.1 µM (active)

Compound,"activity change, negative = growth inhibition",Potency
Cc1cc(C)nc(SCC(=O)N(C)C)n1,13.2% (inactive),–
O=S(=O)(c1ccccc1)c1nc(Cc2ccccc2)oc1N1CCOCC1,-22.2% (inactive),–
CN(C)c1ccnc2sc(C(=O)c3ccccc3)c(N)c12,-0.214% (inactive),–
CCOc1ccc2nc(NCCNC(=O)C(C)(C)C)c(C)cc2c1,3.35% (inactive),–
COc1cc(/C=C2/C(=O)NN(c3cccc(Cl)c3)C2=O)cc(Br)c1O,-2.28% (inactive),–
CN(C1CCS(=O)(=O)C1)S(=O)(=O)c1ccc2ccccc2c1 (stereo not given),-18.1% (inactive),–
CC1(C)CC(=O)C=C(N2CCOCC2)C1,20.4% (inactive),–
Cc1ccc(C(=O)OCC(=O)N2CCCCCC2)cc1S(=O)(=O)N1CCOCC1,4.19% (inactive),–
CC(C)NC(=O)C(c1ccc(F)cc1)N(C(=O)CCC(=O)Nc1ccccn1)c1ccccc1F (stereo not given),0.0629% (inactive),–
COc1ccc(NC(=O)C2CCC(CNS(=O)(=O)c3csc(C(N)=O)c3)CC2)cc1OC (stereo not given),18.6% (inactive),–
Cc1ccnc2nc(C(=O)OCC(=O)N(CC(C)C)CC(C)C)nn12,-5.82% (inactive),–
CCc1nnc(NC(=O)C2CCN(C(=O)c3ccccc3C)CC2)s1,6.29% (inactive),–
CN=c1scc(-c2cc(OC)ccc2OC)n1/N=C/c1c(C)[nH]c2ccccc12,–,16.4 µM (active)
CCCCC1=CC2=CC(=O)C(C)(OC(=O)CC)C(=O)C2=CN1CCCOC(C)C (stereo not given),5.48% (inactive),–
CCOC(=O)N1CCN(CCC(=O)Nc2cc(OC)ccc2OC)CC1,-3.04% (inactive),–
CC(=O)c1ccccc1NC(=O)COC(=O)C1COc2ccccc2O1 (stereo not given),-5.47% (inactive),–
O=c1c(-c2ccc(F)cc2)nc2cncnc2n1-c1ccccc1,-7.29% (inactive),–
Cc1ccc(NC(=O)c2cccc(N(C)C)c2)cc1NC(=O)c1ccc(O)cc1,-28.1% (inactive),–
O=C(Nc1cccc(-c2nc3ncccc3o2)c1)c1ccco1,-25.7% (inactive),–
CCOC(=O)C1=CC[C@@H](c2ccccc2)N(S(=O)(=O)c2ccc(C)cc2)[C@H]1c1ccc(CC)cc1,–,16.4 µM (active)
CC(=O)N(O)CCCCCNC(=O)CCC(=O)N(O)CCCCCNC(=O)CCC(=O)N(O)CCCCCNC(=O)CCC(=O)O,-5.15% (inactive),–
COc1ccc(-c2nn(CC(=O)NC3CCCC3)c3c2cnc2ccc(F)cc23)cc1,-10.7% (inactive),–

Compound,"activity change, negative = growth inhibition",Potency
CCc1ccc(C2C(C(=O)Nc3ccccc3)=C(C)Nc3c(C(=O)Nc4ccc(C)cc4)cnn32)cc1 (stereo not given),–,23.1 µM (active)
Cn1cnc([N+](=O)[O-])c1Sc1ccccc1,–,23.1 µM (active)
O=c1[nH]n2c(=O)c3c([nH]c2c1N=Nc1ccccc1)CCC3,-20.5% (inactive),–
Nc1nnnn1/N=C/c1cccc(Br)c1,-16.5% (inactive),–
CN(C)C(=O)N=NC(=O)N(C)C,–,9.2 µM (active)
O=C(OC(C(=O)NC1CCCC1)c1ccc(F)cc1)c1ccno1 (stereo not given),-10.5% (inactive),–
CCOC(=O)C(C)n1nc(-c2ccccc2)c2ccccc2c1=O (stereo not given),–,14.6 µM (active)
COc1ccccc1CN(C)c1nnnn1-c1ccccc1,-3.34% (inactive),–
CCn1c(CNC(=O)C23CC4CC(CC(C4)C2)C3)nnc1SCC(=O)Nc1ccc(OC)cc1,-26.1% (inactive),–
Cn1cc(CNC(=O)c2ccc(OC3CCN(Cc4ccccn4)CC3)cc2)cn1,-13% (inactive),–
COc1ccc(-c2c3c(=O)n(C)c(=O)n(C)c3cn2NC(C)=O)cc1,1.83% (inactive),–
CCCCNC(=O)N1CCN(S(C)(=O)=O)CC1,-8.63% (inactive),–
CCc1nc2ccc(C(=O)Nc3cc(-c4ccccc4)ccc3OC)cn2c1N(CC)CC(=O)N(C)C,–,11.6 µM (active)
O=C1NC(c2ccccc2)CCC1(Cl)Cl (stereo not given),-3.73% (inactive),–
CCOc1ccc(S(=O)(=O)Nc2nccs2)cc1,–,inactive
COc1ccc(NC(=O)N2CC3(CCN(C(=O)c4cccn4C)CC3)C2)cc1,-17.9% (inactive),–
O=C(COC(=O)/C=C/c1ccc(OC(F)F)cc1)NC1CCCCC1,-11% (inactive),–
CCN(CC)CC(=O)Nc1nn(-c2ccccc2)nc1C(N)=O,1.58% (inactive),–
Cc1ccc(OCC(=O)Nc2ccc(-c3nc4ncccc4o3)cc2)cc1,-27.8% (inactive),–
CC(Cc1cccs1)NC(=O)c1cccc(Cl)c1 (stereo not given),-29.3% (inactive),–
COc1ccc(C(=O)NNC(=S)NC(=O)c2ccccc2[N+](=O)[O-])cc1,–,23.1 µM (active)
